This is part of a sample that, as a whole, favours compounds with a hit. Of some 79,000 tested, about 15% had one in any assay. Active and inactive are the calls of the source. Cut-off read from the data, not from the text of the source: active = growth inhibition above about 70%; inactive = the rest.
Columns and labels:
[1] = NCI Yeast Anticancer Drug Screen. Data for the rad50 strain (AID 155);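 note: 0% = growth of vehicle-only cultures of the same strain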; settings: S. cerevisiae rad50 strain growth inhibition; at 50.0 µM; stronger effect = higher value
Summary of the method: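 A DNA repair-deficient yeast mutant serves as the test organism; compound-induced growth inhibition is calculated against vehicle-treated cells.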

[2] = NCI Yeast Anticancer Drug Screen. Data for the mec2-1 strain (AID 157); settings: S. cerevisiae mec2-1 strain, at 50.0 µM, stronger effect = higher value
Summary of the method: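 Strain: mec2-1 (DNA repair/cell cycle alteration). Compound exposure, then growth measured; inhibition expressed relative to vehicle.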

[3] = NCI Yeast Anticancer Drug Screen. Data for the sgs1 mgt1 strain (AID 161);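 note: 0% = growth of cultures given vehicle only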; settings: S. cerevisiae sgs1 mgt1 strain, at 50.0 µM, stronger effect = higher value
Summary of the method: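 Mutant yeast exposed to compound; growth scored against vehicle-only wells.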

[4] = NCI Yeast Anticancer Drug Screen. Data for the cln2 rad14 strain (AID 165);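 note: 0% = growth equal to vehicle treated cultures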; settings: S. cerevisiae cln2 rad14 strain, at 50.0 µM, stronger effect = higher value
Summary of the method: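 Compounds are applied to the cln2 rad14 yeast strain, and growth is then compared with that of vehicle-treated cultures to give inhibition.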

[5] = NCI Yeast Anticancer Drug Screen. Data for the bub3 strain (AID 167); settings: S. cerevisiae bub3 mutant strain, at 50.0 µM, stronger effect = higher value
Summary of the method: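 Inhibition values come from growth of compound-treated mutant yeast normalised to vehicle-treated controls.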

[6] = NCI Yeast Anticancer Drug Screen. Data for the mlh1 rad18 strain (AID 175); settings: S. cerevisiae mlh1 rad18 strain growth inhibition; at 50.0 µM; stronger effect = higher value
Summary of the method: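 Read-out is yeast growth inhibition, calculated against vehicle-only controls. The compound was applied to a strain engineered with DNA damage repair alterations.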

Measured: growth inhibition

COc1ccc(/C=C2/NC(=S)N=C2Cl)cc1
inactive: [1] -6.9% | [2] -21.8% | [3] 4.3% | [4] -0.45% | [5] 18.1% | [6] -29%

Cc1ccc(OCC2OC(n3cnc4nc(N)nc(Cl)c43)CC2Oc2ccc(C)cc2)cc1 (stereo unspecified)
inactive: [1] 20.2% | [2] 28.4% | [3] 44.7% | [4] 46.5% | [5] 49.3% | [6] 2.6%

COc1c(OC)c(OC)c2c(c1OC)c(=O)c1ccccc1n2C
inactive: [1] 12.6% | [2] 22.9% | [3] 30.8% | [4] 18.8% | [5] 14.4% | [6] -42.2%

COc1ccc2cc1Oc1ccc(cc1)CC1c3cc(OC)c(cc3CCN1C)Oc1c(OC)c(OC)cc3c1C(C2)N(C)CC3 (stereo unspecified)
inactive: [1] -4.6% | [2] -15.7% | [3] -6.8% | [4] 6.9% | [5] 5.25% | [6] -43.3%

COc1ccc2nc(N/N=C/c3ccc(C)s3)cc(C)c2c1
inactive: [1] 22.3% | [2] -1.75% | [3] 15.6% | [4] 24.4% | [5] 0.7% | [6] 24.6%

COc1ccc2nc(NC(=O)/C(C#N)=C/c3ccccc3)sc2c1
inactive: [1] 5.9% | [2] -24.9% | [3] 44.6% | [4] -3.3% | [5] -8.95% | [6] -5.7%

CSc1nc(Br)nc2ncn(C3CC(Oc4ccc(C)cc4)C(COc4ccc(C)cc4)O3)c12 (stereo unspecified)
inactive: [1] 16.7% | [2] 1.7% | [3] 12.4% | [4] 0.7% | [5] -3.15% | [6] -4.75%

Cc1ccc(-c2noc(C)n2)cc1
inactive: [1] -12.9% | [2] 13.2% | [3] -2.75% | [4] -14.2% | [5] 4% | [6] 9.2%

N#CC1(C#N)C2CCCCC23OC(=N)C1(C#N)C(c1ccccc1)O3 (stereo unspecified)
inactive: [1] 9.3% | [2] 12.2% | [3] -22.7% | [4] -15.3% | [5] -29.9% | [6] -16.6%

CC(=N/N=C/c1ccccn1)/C(C)=N/N=C(C)/C(C)=N/N=C(C)/C(C)=N/N=C(C)/C(C)=N\N=C\c1ccccn1
inactive: [1] 24.1% | [2] 21.9% | [3] 4.05% | [4] 16.7% | [5] 8.15% | [6] -21.6%

CCCCCCSC[C@H](OC(C)=O)[C@@H](OC(C)=O)[C@@H](OC(C)=O)[C@@H](COC(C)=O)OC(C)=O
inactive: [1] -7% | [2] -14.8% | [3] 2.65% | [4] -2.95% | [5] 9% | [6] -5.35%
